Source: the supplement of paper PMC7366291
Counter-ions that a name gives are not always drawn. ± gives the standard deviation or the standard deviation of the averaged measurements.

Tests used:
Conditions in all cases: 25 µM; exposure: 24-48 hpf
[1] = system: Danio rerio Tg(wt1b:EGFP) embryo, pronephros; assay: glomerular separation, fold change vs DMSO control; higher = glomeruli further apart (abnormal)
In short: (§1)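 Every feature is expressed as a fold change relative to the averaged DMSO-treated embryos of the same day. The exposure ran from 24 to 48 hpf at 28.5°C, with dechorionated Tg(wt1b:EGFP) zebrafish embryos in HEPES-buffered E3 containing 0.003% PTU, 0.5% DMSO and 25 μM compound. Dorsal pronephros images taken in agarose-filled 96-well plates were reduced to maximum projections, on which 16 reference points were set by hand in Fiji for a macro to compute distances and angles. Values more than 2 SD from the feature mean were not used.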

[2] = system: Danio rerio Tg(wt1b:EGFP) embryo, pronephros; assay: glomerular width (mean of left and right), fold change vs DMSO control; higher = wider glomerulus
In short: as §1

[3] = system: Danio rerio Tg(wt1b:EGFP) embryo, pronephros; assay: fraction of imaged embryos annotated as normal kidney; higher = less nephrotoxic; extreme values may be limits of the assay
In short: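 The read-out is the proportion of embryos in each treatment manually annotated as normal-kidney. Exposure ran from 24 to 48 hpf at 28.5°C in 12-well plates, using dechorionated Tg(wt1b:EGFP) zebrafish embryos in 5 mM HEPES-buffered E3 with 0.003% PTU, 0.5% DMSO and 25 μM compound. For imaging, larvae were anaesthetised with tricaine, positioned dorsally in agarose-filled 96-well plates and captured by widefield fluorescence (470 nm, 10 z-slices), with scoring done on maximum projections.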

[4] = system: Danio rerio Tg(wt1b:EGFP) embryo, pronephros; assay: pronephric angle neck segment to proximal convoluted tubule (mean of left and right), fold change vs DMSO control; higher = larger pronephric angle
In short: as §1

| SMILES | glomerular separation [1] | glomerular width [2] | fraction of imaged embryos annotated as normal kidney [3] | pronephric angle neck segment [4] |
| --- | --- | --- | --- | --- |
| OC[C@H]1O[C@@H](Oc2ccc(O)cc2)[C@H](O)[C@@H](O)[C@@H]1O [Arbutin] | 0.869 ± 0.33 | 1.021 ± 0.0053 | 0.917 | 0.933 ± 0.018 |
| O=C(N[C@H](CO)[C@H](O)c1ccc([N+](=O)[O-])cc1)C(Cl)Cl [Chloramphenicol] | 1.33 ± 0.57 | 0.954 ± 0.035 | 1 | 0.935 ± 0.052 |
| Cc1ccccc1C(OCCN(C)C)c1ccccc1 (stereo unspecified) [Orphenadrine hydrochloride] | 0.79 ± 0.21 | 1.04 ± 0.013 | 0.833 | 1 ± 0.015 |
| CCN(CC)C(=O)Nc1ccc(OCC(O)CNC(C)(C)C)c(C(C)=O)c1 (stereo unspecified) [Celiprolol hydrochloride] | 0.729 ± 0.21 | 1.03 ± 0.018 | 0.833 | 0.964 ± 0.046 |
| Cc1cc(NS(=O)(=O)c2ccc(N)cc2)no1 [Sulfamethoxazole] | 0.872 ± 0.23 | 1.05 ± 0.026 | 0.833 | 0.9977 ± 0.0021 |
| CCCCC1C(=O)N(c2ccccc2)N(c2ccc(O)cc2)C1=O (stereo unspecified) [Oxyphenbutazone] | 1.27 ± 0.44 | 0.983 ± 0.027 | 1 | 0.998 ± 0.06 |
| Cc1cn([C@H]2C[C@H](N=[N+]=[N-])[C@@H](CO)O2)c(=O)[nH]c1=O [Zidovudine, AZT] | 1 ± 0.41 | 1.06 ± 0.08 | 1 | 0.991 ± 0.018 |
| CCOC(=O)OC(C)OC1=C(C(=O)Nc2ccccn2)N(C)S(=O)(=O)c2ccccc21 (stereo unspecified) [Ampiroxicam] | 0.796 ± 0.29 | 1.1 ± 0.027 | 1 | 0.963 ± 0.018 |
| CCN1CCCC1CNC(=O)c1cc(S(=O)(=O)CC)c(N)cc1OC (stereo unspecified) [Amisulpride] | 0.971 ± 0.31 | 1.04 ± 0.042 | 0.9 | 0.9586 ± 0.0016 |
| CS(=O)(=O)c1ccc([C@@H](O)[C@@H](CO)NC(=O)C(Cl)Cl)cc1 [Thiamphenicol] | 0.938 ± 0.22 | 1.03 ± 0.024 | 1 | 0.978 ± 0.025 |
| CCOc1ccc2ccccc2c1C(=O)N[C@@H]1C(=O)N2[C@@H]1SC(C)(C)[C@@H]2C(=O)O [Nafcillin sodium salt monohydrate] | 0.868 ± 0.32 | 0.941 ± 0.019 | 0.833 | 1.041 ± 0.0022 |
| Cc1cccc(CN2CCN(C(c3ccccc3)c3ccc(Cl)cc3)CC2)c1 (stereo unspecified) [Meclozine dihydrochloride] | 1.25 ± 0.33 | 0.93 ± 0.015 | 0.417 | 1.03 ± 0.073 |
| C[C@@H]1NC(=O)NC1=O [Methylhydantoin-5-(L)] | 0.772 ± 0.24 | 0.967 ± 0.048 | 1 | 0.995 ± 0.031 |
| N[C@@H](C(=O)N[C@@H]1C(=O)N2C(C(=O)O)=C(Cl)CC[C@H]12)c1ccccc1 [Loracarbef] | 1.06 ± 0.25 | 1.08 ± 0.011 | 0.917 | 0.999 ± 0.025 |
| Cc1cccn2c(=O)c(-c3nnn[nH]3)cnc12 [Pemirolast potassium] | 1.25 ± 0.38 | 0.89 ± 0.062 | 1 | 0.99 ± 0.042 |
| CN(C)CCCOc1nn(Cc2ccccc2)c2ccccc12 [Benzydamine hydrochloride] | 1.24 ± 0.21 | 1.03 ± 0.035 | 1 | 0.9939 ± 0.0028 |
| O=C(O)CNC(=O)C(CS)Cc1ccccc1 (stereo unspecified) [Thiorphan] | 0.84 ± 0.35 | 1.04 ± 0.036 | 0.75 | 0.994 ± 0.017 |
| C(=C\c1ccccc1)/CN1CCN(C(c2ccccc2)c2ccccc2)CC1 [Cinnarizine] | 1.15 ± 0.31 | 1.03 ± 0.024 | 0.75 | 0.995 ± 0.045 |
| CO/N=C(\C(=O)N[C@@H]1C(=O)N2C(C(=O)O)=C(COC(N)=O)CS[C@H]12)c1ccco1 [Cefuroxime sodium salt] | 1.05 ± 0.35 | 0.997 ± 0.025 | 1 | 0.985 ± 0.025 |
| OCCN1CCN(CCCN2c3ccccc3Sc3ccc(Cl)cc32)CC1 [Perphenazine] | 0.838 ± 0.23 | 1.07 ± 0.063 | 0.917 | 1.03 ± 0.012 |
| CC(N/C(=N\C#N)Nc1ccncc1)C(C)(C)C (stereo unspecified) [Pinacidil] | 0.881 ± 0.21 | 1.05 ± 0.1 | 0.727 | 1.01 ± 0.036 |
| N=C(N)NC(=O)c1nc(Cl)c(N)nc1N [Amiloride hydrochloride dihydrate] | 0.835 ± 0.27 | 0.978 ± 0.074 | 0.583 | 0.985 ± 0.023 |
| CN(Cc1cc(Br)cc(Br)c1N)C1CCCCC1 [Bromhexine hydrochloride] | 0.612 ± 0.2 | 0.984 ± 0.067 | 1 | 1 ± 0.026 |
| OC(CCN1CCCCC1)(c1ccccc1)C1CCCCC1 (stereo unspecified) [Trihexyphenidyl-D,L Hydrochloride] | 0.867 ± 0.41 | 0.97 ± 0.04 | 0.833 | 0.985 ± 0.056 |
| Cc1cccc(N(C)C(=S)Oc2ccc3ccccc3c2)c1 [Tolnaftate] | 2.28 ± 1.3 | 0.952 ± 0.03 | 0.75 | 1.05 ± 0.065 |
| C#C[C@]1(OC(C)=O)CC[C@H]2[C@@H]3CCC4=CC(=NO)CC[C@@H]4[C@H]3CC[C@@]21CC (mixture of isomers) [Norgestimate] | 2.81 ± 1.2 | 0.858 ± 0.059 | 0.0833 | 1.37 ± 0.015 |
| C[C@@H]1CN(c2c(F)c(N)c3c(=O)c(C(=O)O)cn(C4CC4)c3c2F)C[C@H](C)N1 [Sparfloxacin] | 0.812 ± 0.23 | 0.92 ± 0.019 | 1 | 1.04 ± 0.024 |
| C[C@@H](O)[C@H]1C(=O)N2C(C(=O)O)=C(S[C@@H]3CN[C@H](C(=O)N(C)C)C3)[C@H](C)[C@H]12 [Meropenem] | 1.03 ± 0.35 | 0.957 ± 0.021 | 0.75 | 1.0113 ± 1.4e-05 |
| Brc1c(NC2=NCCN2)ccc2nccnc12 [Brimonidine L-Tartrate] | 0.614 ± 0.22 | 1.11 ± 0.043 | 1 | 0.993 ± 0.1 |
